26S disassembly = blocks ATP-dependent breakdown of the yeast 26S proteasome; anti-FLAG beads, GFP-proteasome disassembly, flow cytometry; inhibition of disassembly, % (no concentration beside the values); hit rate 0.2% among 24,000; AID 751;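 active = inhibition of disassembly above about 33%, limit read from the data; inconclusive = likely self-fluorescent, control bead median signal at least 40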;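 note: plate controls were ATP control with full disassembly for no effect and ATP-gamma-S intact proteasomes for full effect; higher percent means more bead fluorescence retained so stronger block of disassembly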
Autofluor Jurkat = compound fluoresces in Jurkat cells, VLA-4 screen interference; compound autofluorescence, flow cytometry; hits give high values; 1 = vehicle-only cell background; fluorescence ratio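 (tested at 10 µM compound in the well)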; hit rate 0.61% among 24,000; AID 576;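 active = fluorescence ratio above 2.44, which is 1 plus 3 SD of all ratios; inconclusive = signal too bright to measure linearly, ratio around 10 or more; inactive = fluorescence ratio below 2.44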;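 note: green fluorescence of cells measured with 488 nm excitation and 530 nm emission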
VLA-4 antagonist = inhibitors of LDV-FITC ligand binding to Mn2+-activated human VLA-4 integrin. P13612. Jurkat cells, LDV-FITC binding with Mn2+, flow cytometry; 100% = Mn2+-driven binding gain fully reversed. inhibition, % at 10 µM (by protocol). hit rate 0.2% among 24,000;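 active = inhibition above 50%; inconclusive = compound itself fluorescent, judged against control cell fluorescence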;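 note: 0% = Mn2+ stimulated cells lacking compound and 100% = ligand binding without Mn2+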
VLA-4 allo ag = allosterically activates the human VLA-4 integrin; P13612; Jurkat cells, LDV-FITC binding, flow cytometry; activation, % at 10 µM (by protocol); 24,000 tested, under 10 active;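 active = fluorescent ligand binding to cells raised by more than 40% of the manganese-induced maximum; inconclusive = compound's own fluorescence above 85% of the ligand control signal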;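 note: 0% = ligand binding without compound and 100% = manganese-stimulated maximal binding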
QS inhibitor = blocks AIP-induced quorum sensing reporter in S. aureus | S. aureus RN6390 RNAIII-GFP reporter, flow cytometry 3 h | inhibition, % at 2 µM | hit rate 0.3% among 24,000;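 active = share of bacteria positive for the green fluorescent reporter and its mean brightness both inhibited by 50% or more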;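 note: 0% = AIP-stimulated control and 100% = unstimulated bacteria without AIP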
Numbers without * were called inactive; ? = inconclusive; nt = not tested or not shown. Hits are enriched below; roughly 1.2% of the tested compounds scored in any of these assays.

SMILES	26S disassembly	Autofluor Jurkat	VLA-4 antagonist	VLA-4 allo ag	QS inhibitor
O=c1ccc2cc3c([nH]c4ccc(Br)cc43)oc-2c1O	-1	6.6*	?	?	0
COc1ccc(CCNc2oc(COc3ccccc3F)nc2C#N)cc1	48*	1.2	18	2	4
CCOc1ccccc1-n1c(SCC(=O)NC(C)CC)nnc1-c1ccoc1C (stereo not drawn)	0	0.99	-16	-6	0
CCc1ccc(N/C(SCc2cccc(F)c2)=C(/C#N)C(=O)NCc2ccco2)cc1	2	1.1	5	-12	65*
CCc1ccc(NC(=O)c2cc(-c3ccco3)on2)cc1	0	1.1	-24	7	0
CCOc1ccc(N(CC(=O)N2CC=C(c3ccccc3)CC2)S(=O)(=O)c2c(C)noc2C)cc1	0	1.1	-2	0	53*
O=C(NCc1cccs1)C1CCCN(S(=O)(=O)c2cccs2)C1 (stereo not drawn)	0	1.2	26	-6	-4
CCOc1ccccc1N1CCN(c2nc(N)c(C#N)c(CC#N)c2C#N)CC1	19	5.2*	?	?	0
C=C(C)C1Cc2c(C)nn(-c3nc(C)cc(C)n3)c2C1 (stereo not drawn)	3	1	54*	-20	-1
O=C(Cn1cc2c(n1)CCCCC2)N1CCc2ccccc21	-1	1	-11	0	4
CCOC(=O)C1=C(C)N=c2s/c(=C\c3cccn3C)c(=O)n2C1c1cccc(OC)c1OC (stereo not drawn)	14	7.8*	?	?	6
COc1ccc(OC)c(CCNC(=O)CS(=O)(=O)Cc2nc(-c3ccccc3C)oc2C)c1	0	1.1	3	-4	5
Cn1c(=O)c2c3c(sc2n2c(SCc4ccccc4)nnc12)CCCC3	-3	1.1	-22	8	64*
COc1cccc2sc(Nc3nnc(-c4ccc(F)cc4)o3)nc12	nt	1.1	90*	0	nt
CCCCC1C(=O)N(c2ccccc2)N(c2ccccc2)C1=O	1	0.97	80*	-43	-1
COc1ccc(-c2nc(N3CCOCC3)nc3nn4c(C)c(CCC(=O)O)c(C)nc4c23)cc1	0	1.1	-1	-3	-4
COc1ccc(-c2oc3ncn(CCN4CCOCC4)c(=N)c3c2-c2ccc(OC)cc2)cc1	3	1	2	-4	53*
CCC(=O)c1ccc(OCC(O)Cn2cnc3ccccc32)cc1 (stereo not drawn)	0	3.2*	?	?	-2
C=CCN(c1ccccc1)S(=O)(=O)c1ccc2c(c1)oc(=O)n2C	0	2.5*	?	?	21
CN1CC=C2C(C#N)=C(N)C(C#N)(C#N)C(Cc3ccccc3)C2C1 (stereo not drawn)	26	2.6*	?	?	-1
COc1cccc2sc(Nc3nnc(-c4cccs4)o3)nc12	-1	1.2	?	?	-2
Cc1ccc(NC(=O)C2CCCN(S(=O)(=O)c3cccs3)C2)cc1 (stereo not drawn)	-1	1.1	68*	-13	0
CCOC(=O)c1c(C)oc2c1c(/C=N/c1ccccn1)c(O)c1ccccc12	?	8.9*	?	?	0
Cn1cc(/C=N/n2cnc3sc4c(c3c2=O)CCCC4)c2ccccc21	-1	1	-25	7	68*
C=CCn1c(SCC(=O)c2cc(C)n(C(C)COC)c2C)nc2sc(C)c(C)c2c1=O (stereo not drawn)	3	1.1	-8	-2	7
SMILES	26S disassembly	Autofluor Jurkat	VLA-4 antagonist	VLA-4 allo ag	QS inhibitor
COc1ccc(N(CC(=O)N2CC=C(c3ccccc3)CC2)S(=O)(=O)c2c(C)noc2C)cc1	-1	1.1	11	-4	17
Cc1ccc2[nH]c(=O)c(C(c3nnnn3CCc3ccccc3)N3CCOCC3)cc2c1 (stereo not drawn)	1	0.98	-18	0	-5
Cc1cc(C)cc(-n2nnc(C(=O)NCc3ccccc3Cl)c2N)c1	0	2.8*	?	?	1
Cn1cc(C(=O)NCCN2CCN(c3ccccc3F)CC2)c2c3ccccc3n(C)c2c1=O	-1	1.2	8	-3	1
CCOC(=O)NC(CC(=O)O)c1ccc(OCC)cc1 (stereo not drawn)	-3	1	28	-18	-1
Cc1sc2ncnc(Oc3ccc(-n4ccnc4)cc3)c2c1C	1	1.1	-10	-2	1
